Test results published in PubChem BioAssay (Tox21).
Inconclusive results are not listed. Where a call stands in place of a potency, no number is given. Active and inactive are the calls of the source. Unless noted, the call rests on the fitted dose curve; in most records, active means well fitted curve in the direction sought with a large enough effect in the repeat runs; inconclusive means weak or mixed curves; inactive means no such curve, though single readings can be large; an effect the other way counts as inactive or inconclusive.

Key:
[1] = A CellTox Green Cytotoxicity Assay to monitor cytotoxicity in HepG2 cells - 0 hour (AID 1224882); further: nearly all actives have a fitted effect of over 35% in size
In short: (§1)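 HepG2, 600 cells/well premixed w/ CellTox Green; 5 h settle, 37 C/5% CO2; pintool cpd add (DMSO); 37 C, 40 h; fluorescence read at 0, 8, 16, 24, 32, 40 h.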

[2] = A CellTox Green Cytotoxicity Assay to monitor cytotoxicity in HepG2 cells - 32 hour (AID 1224883); further: nearly all actives have a fitted effect of over 50% in size; further: potency means the concentration at half of the fitted maximal effect
In short: as §1

[3] = A CellTox Green Cytotoxicity Assay to monitor cytotoxicity in HEK293 cells - 8 hour (AID 1224884); further: nearly all actives have a fitted effect of over 35% in size; further: potency means the concentration at half of the fitted maximal effect
In short: (§2)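 Read-out: fluorescence of a cell-impermeant cyanine dye staining DNA of dead cells, proportional to cytotoxicity. HEK293, 600 cells/well with reagent, compound (23 nL DMSO) added after 5 h; reads at 0, 8, 16, 24, 32, 40 h.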

[4] = qHTS RealTime-Glo MT Cell Viability Assay in HEK293 cells - 24 hour (AID 1224886); further: nearly all actives have a fitted effect of over 50% in size; further: potency means the concentration at half of the fitted maximal effect
In short: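 Tox21 10K qHTS, HEK293, 600 cells/well, RealTime-Glo reagent co-dispensed with cells; 5 h preincubation, compound by pintool, 37 C, luminescence at 0–40 h.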

[5] = qHTS RealTime-Glo MT Cell Viability Assay in HEK293 cells - 8 hour (AID 1224887); further: nearly all actives have a fitted effect of over 50% in size; further: potency means the concentration at half of the fitted maximal effect
In short: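 Luminescence readout at each listed time point; HEK293, 600 cells/well, RealTime-Glo MT reagent added with cells; compounds pinned (23 nL in DMSO) after 5 h at 37 C; continuous culture at 37 C.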

[6] = A CellTox Green Cytotoxicity Assay to monitor cytotoxicity in HEK293 cells - 16 hour (AID 1224888); further: nearly all actives have a fitted effect of over 35% in size; further: potency means the concentration at half of the fitted maximal effect
In short: as §2

[7] = qHTS RealTime-Glo MT Cell Viability Assay in HepG2 cells - 0 hour (AID 1224889); further: nearly all actives have a fitted effect of over 50% in size; further: potency means the concentration at half of the fitted maximal effect
In short: (§3)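 Cells + NanoLuc/prosubstrate dispensed (600 cells/well) → 5 h at 37 C/5% CO2 → compounds in DMSO transferred → 40 h incubation at 37 C, luminescence read at 0, 8, 16, 24, 32, 40 h.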

[8] = A CellTox Green Cytotoxicity Assay to monitor cytotoxicity in HepG2 cells - 8 hour (AID 1224890); further: nearly all actives have a fitted effect of over 45% in size; further: potency means the concentration at half of the fitted maximal effect
In short: as §1

[9] = qHTS assay to identify small molecule antagonists of the estrogen receptor alpha (ER-alpha) signaling pathway using the BG1 cell line in the presence of 0.1 nM 17-beta-estradiol - cell viability counter screen (AID 1259241); further: nearly all actives have a fitted effect of over 40% in size
In short: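 Estradiol-stimulated (0.1 nM) VM7Luc4E2 cells exposed to compounds 22 hr; viability measured by fluorescence of cleaved CellTiter-Fluor substrate after 30 min.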

[10] = qHTS assay to identify small molecule antagonists of the androgen receptor (AR) signaling pathway using the MDA cell line in the presence of 0.5 nM R1881 - cell viability counter screen (AID 1259242); further: nearly all actives have a fitted effect of over 45% in size; further: potency means the concentration at half of the fitted maximal effect
In short: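 Live-cell protease fluorescence, CellTiter-Fluor, 30 min at 37C. Cells: MDA-kb2, 3,000/well, preincubated 5 hr. Compounds plus 0.5 nM R1881 final, 16 hr, 37C, 0% CO2.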

[11] = biological target: Estrogen receptor (Homo sapiens) (UniProt P03372); experiment: qHTS assay to identify small molecule antagonists of the estrogen receptor alpha (ER-alpha) signaling pathway using the BG1 cell line in the presence of 0.1 nM 17-beta-estradiol (AID 1259244); further: nearly all actives have a fitted effect of over 50% in size; further: potency means the concentration at half of the fitted maximal effect
In short: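 Luminescence after ONE-Glo (30 min, room temperature) measured ERE-luciferase activity in VM7Luc4E2 cells treated 22 h with compound and 0.1 nM final 17beta-estradiol as stimulator.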

[12] = qHTS assay to identify small molecule phospholipidosis (PLD) inducers (AID 1259344; active means well fitted curve in the direction sought with a large enough effect; an effect the other way counts as inactive or inconclusive)
In short: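 Phospholipid accumulation was scored by imaging: fixed, Hoechst-counterstained HepG2 cells stained with LipidTOX Red after 24 h compound exposure at 37 C. Read-outs were pit count and pit intensity per well or per cell, with amiodarone and DMSO controls.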

[13] = qHTS assay to identify small molecule HDAC inhibitors (AID 1259364); further: potency means the concentration at half of the fitted maximal effect;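 further: wild-type HCT-116 cells with endogenous class I/II HDAC activity; nearly all actives have a fitted effect of over 45% in size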
In short: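 HCT-116 (wild type), 1,500 cells/well, overnight; compound 2 hr 37C 5% CO2; HDAC-Glo I/II reagent 30 min RT; luminescence readout.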

[14] = qHTS assay to identify small molecule antagonists of the sonic hedgehog signaling (Shh) pathway - cell viability counter screen (AID 1259367); further: nearly all actives have a fitted effect of over 55% in size; further: potency means the concentration at half of the fitted maximal effect
In short: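 Viability was read by CellTiter-Fluor fluorescence in the same wells, reagent added 23 hr into compound treatment and incubated 1 hr at 37C. The 3T3 Gli1-Luc reporter cells (2,000/well) received conditioned medium after compound and ran 24 hr.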

[15] = qHTS assay to identify small molecule agonists of the sonic hedgehog signaling (Shh) pathway (AID 1259368; calls by dose curve;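 further: NIH/3T3-derived 3T3Gli1-Luc cells carrying a stable Gli1-driven firefly luciferase reporter; series mostly up to about 92 µM; nearly all actives have a fitted effect of over 15% in size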)
In short: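 Read-out: firefly luciferase luminescence from a Gli1 response element reporter stably integrated in NIH/3T3-derived 3T3Gli1-Luc cells, measured 30 min at room temperature after reagent addition. Compound exposure lasted 24 hr at 37 C, 5% CO2.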

[16] = qHTS assay to identify small molecule HDAC inhibitors - cell viability counter screen (AID 1259365); further: nearly all actives have a fitted effect of over 50% in size; further: potency means the concentration at half of the fitted maximal effect
In short: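 After overnight seeding at 1,500 cells per well, wild-type HCT-116 cultures took up compounds in DMSO for 2hr at 37 C. Viable cell content came from luminescence with CellTiter-Glo.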

[17] = qHTS assay to identify small molecule agonists of the sonic hedgehog signaling (Shh) pathway - cell viability counter screen (AID 1259366); further: nearly all actives have a fitted effect of over 50% in size; further: potency means the concentration at half of the fitted maximal effect
In short: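 Same-well cytotoxicity read. Gli1-Luc reporter 3T3 cells; compounds 24hr, 37C/5% CO2; CellTiter-Fluor fluorescence.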

[18] = qHTS assay to identify small molecule antagonists of the sonic hedgehog signaling (Shh) pathway (AID 1259369; calls by dose curve; further: nearly all actives have a fitted effect of over 45% in size; further: potency means the concentration at half of the fitted maximal effect)
In short: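 Luminescence readout: firefly Luc under Gli1 response element in 3T3Gli1-Luc cells (NIH/3T3 clone). Antagonist mode, stimulation by conditioned medium; compound exposure 24hr at 37 C, 5% CO2.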

[19] = qHTS RealTime-Glo MT Cell Viability Assay in HepG2 cells - 16 hour (AID 1224885); further: nearly all actives have a fitted effect of over 50% in size; further: potency means the concentration at half of the fitted maximal effect
In short: as §3

[20] = biological target: Androgen receptor (Homo sapiens) (UniProt P10275); experiment: qHTS assay to identify small molecule antagonists of the androgen receptor (AR) signaling pathway using the MDA cell line in the presence of 0.5 nM R1881 (AID 1259243)
In short: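 MDA-kb2, MMTV-luc (AR/GR elements); 3,000 cells/well; cpd + 0.5 nM R1881 final; 16 hr 37C, 0% CO2; ONE-Glo 30 min RT; luminescence.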

Sequence of Estrogen receptor (Homo sapiens) (P03372 whole entry, looked up): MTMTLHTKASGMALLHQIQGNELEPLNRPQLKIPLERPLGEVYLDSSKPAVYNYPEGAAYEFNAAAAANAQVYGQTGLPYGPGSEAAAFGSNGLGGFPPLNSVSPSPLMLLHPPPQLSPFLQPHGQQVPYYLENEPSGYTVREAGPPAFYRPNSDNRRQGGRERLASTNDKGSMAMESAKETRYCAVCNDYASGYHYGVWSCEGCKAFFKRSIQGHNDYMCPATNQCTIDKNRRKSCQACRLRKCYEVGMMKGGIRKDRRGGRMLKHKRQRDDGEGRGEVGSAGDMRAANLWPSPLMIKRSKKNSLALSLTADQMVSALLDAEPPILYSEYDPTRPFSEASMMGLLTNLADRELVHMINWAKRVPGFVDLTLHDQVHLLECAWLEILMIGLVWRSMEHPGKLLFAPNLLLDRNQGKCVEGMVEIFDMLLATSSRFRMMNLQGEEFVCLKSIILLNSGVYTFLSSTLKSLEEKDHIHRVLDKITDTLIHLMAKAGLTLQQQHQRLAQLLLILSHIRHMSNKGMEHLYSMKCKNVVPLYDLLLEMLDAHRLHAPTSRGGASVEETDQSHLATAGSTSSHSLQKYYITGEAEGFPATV
Sequence of Androgen receptor (Homo sapiens) (P10275 whole entry, looked up): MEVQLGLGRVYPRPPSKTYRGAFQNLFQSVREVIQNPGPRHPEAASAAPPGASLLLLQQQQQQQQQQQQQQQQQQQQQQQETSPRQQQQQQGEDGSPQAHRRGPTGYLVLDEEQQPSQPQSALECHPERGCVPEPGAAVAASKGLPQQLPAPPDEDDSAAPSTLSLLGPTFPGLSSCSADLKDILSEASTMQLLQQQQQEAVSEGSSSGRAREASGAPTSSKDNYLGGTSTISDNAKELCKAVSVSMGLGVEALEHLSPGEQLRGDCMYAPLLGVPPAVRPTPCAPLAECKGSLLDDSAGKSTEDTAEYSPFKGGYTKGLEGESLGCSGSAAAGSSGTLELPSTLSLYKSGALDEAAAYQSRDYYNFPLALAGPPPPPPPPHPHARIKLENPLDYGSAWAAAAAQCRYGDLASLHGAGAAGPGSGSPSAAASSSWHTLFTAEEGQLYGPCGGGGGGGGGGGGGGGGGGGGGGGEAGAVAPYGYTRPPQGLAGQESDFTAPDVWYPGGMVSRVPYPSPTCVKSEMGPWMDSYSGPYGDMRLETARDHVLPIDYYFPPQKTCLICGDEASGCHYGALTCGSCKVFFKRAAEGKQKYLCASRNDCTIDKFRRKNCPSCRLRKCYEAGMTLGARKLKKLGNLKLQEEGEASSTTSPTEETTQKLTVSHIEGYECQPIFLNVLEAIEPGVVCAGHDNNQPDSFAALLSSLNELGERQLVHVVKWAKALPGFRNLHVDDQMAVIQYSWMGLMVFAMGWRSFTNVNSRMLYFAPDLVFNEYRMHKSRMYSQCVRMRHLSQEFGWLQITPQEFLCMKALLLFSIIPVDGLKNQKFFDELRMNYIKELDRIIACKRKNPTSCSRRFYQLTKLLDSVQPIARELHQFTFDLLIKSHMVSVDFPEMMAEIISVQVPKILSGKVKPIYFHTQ

| Structure (SMILES) | Potency [1] | Potency [2] | Potency [3] | Potency [4] | Potency [5] | Potency [6] | Potency [7] | Potency [8] | Potency [9] | Potency [10] | Potency [11] | Potency [12] | Potency [13] | Potency [14] | Potency [15] | Potency [16] | Potency [17] | Potency [18] | Potency [19] | Potency [20] |
| --- | --- | --- | --- | --- | --- | --- | --- | --- | --- | --- | --- | --- | --- | --- | --- | --- | --- | --- | --- | --- |
| O=c1[nH]cnc2nc[nH]c12 | inactive | inactive | inactive | inactive | inactive | inactive | inactive | inactive | inactive | inactive | inactive | inactive | inactive | inactive | inactive |  |  |  |  |  |
| O=c1c(-c2ccccc2)c1-c1ccccc1 | inactive | 9.52 µM (active) | inactive | 13.4 µM (active) | 16.9 µM (active) | inactive |  | inactive | inactive | inactive |  | inactive | inactive | 11.9 µM (active) |  | inactive | 13.3 µM (active) | 5.96 µM (active) |  |  |
| C/C=C1/C(=O)C[C@H]2[C@@H]3CCC4=CC(=O)CC[C@]4(C)[C@H]3CC[C@]12C | inactive | 48.8 µM (active) | inactive | 48.8 µM (active) | 24.5 µM (active) | inactive | 0.435 µM (active) | inactive | inactive |  |  |  | inactive | inactive | inactive | inactive |  |  |  |  |
| C/C(=C(/OCCOc1ccc(Cl)cc1)c1ccc(Cl)cc1Cl)n1ccnc1 | inactive | inactive | inactive |  |  |  | inactive | inactive | inactive | inactive |  |  | inactive | inactive | inactive |  | inactive |  | inactive |  |
| Cc1cc(O)c(C(C)(C)C)cc1C(C)(C)C | inactive | 24.5 µM (active) | 19.5 µM (active) | 19.5 µM (active) | 13.8 µM (active) | 34.7 µM (active) | inactive | 24.5 µM (active) | inactive |  | 54.5 µM (active) |  | inactive | 61.1 µM (active) | inactive |  | 61.1 µM (active) |  |  | 61.1 µM (active) |
| COc1ccc(CN2CCN(C(c3ccc(F)cc3)c3ccc(F)cc3)CC2)c(OC)c1OC | inactive | 10.7 µM (active) | inactive | 9.52 µM (active) | 19 µM (active) |  | inactive | inactive | inactive |  |  |  | inactive |  | inactive | inactive |  | 29.8 µM (active) |  |  |
| CCCCCCCCCCCCCC[P+](CCCC)(CCCC)CCCC (tested in a mixture with another compound) | inactive | 15.6 µM (active) | 19.6 µM (active) | 1.96 µM (active) | 15.6 µM (active) | 17.5 µM (active) | inactive | 22 µM (active) | inactive | 19.4 µM (active) | 1.73 µM (active) |  | inactive | 61.5 µM (active) |  |  | 27.5 µM (active) | 0.138 µM (active) |  |  |
| O=C(Nc1cccc(C(F)(F)F)c1)c1cc(Br)cc(Br)c1O | inactive | 17.4 µM (active) | inactive | 4.9 µM (active) | inactive | inactive |  | inactive | inactive |  | 4.86 µM (active) | inactive | 3.86 µM (active) |  | inactive | inactive |  | 1.72 µM (active) |  |  |
| C1CCCC1 | inactive | inactive | inactive | inactive | inactive | inactive |  | inactive | inactive | inactive |  |  | inactive | inactive | inactive | inactive | inactive |  |  |  |
| CNCc1cc(F)ccc1Oc1ccc(Cl)c(Cl)c1 | inactive | 49 µM (active) | inactive |  |  |  |  |  | inactive |  | 54.5 µM (active) |  | inactive |  | inactive | inactive |  | 12.2 µM (active) | 49 µM (active) |  |
| CCC(C)(C)C1CCCCC1OC(C)=O (configuration not stated) | inactive | inactive | inactive | inactive | inactive | inactive | inactive | inactive | inactive | inactive | inactive |  | inactive | inactive | inactive | inactive | inactive | inactive |  |  |
| O=C(NOCC1CC1)c1ccc(F)c(F)c1Nc1ccc(I)cc1Cl | inactive | 0.0849 µM (active) | inactive |  |  |  |  | inactive | inactive |  |  | inactive | inactive | inactive | inactive | inactive | inactive | 13.3 µM (active) | inactive | 8.41 µM (active) |
| CCCCCCCCCCCCCCCCCC[N+](C)(C)Cc1ccccc1 | inactive | 22.1 µM (active) | 19.7 µM (active) | 6.23 µM (active) | 24.8 µM (active) | 22.1 µM (active) |  | 55.5 µM (active) |  | 49 µM (active) | 55 µM (active) |  | inactive | 30.9 µM (active) |  | 61.7 µM (active) | 24.6 µM (active) | 0.155 µM (active) |  | 17.4 µM (active) |
| CCCCN(CCCC)C(=O)N(CCCC)CCCC | inactive | inactive | inactive | inactive | inactive | inactive | inactive | inactive | inactive | inactive |  |  | inactive | inactive | inactive | inactive | inactive | inactive |  |  |
